hcDAF12 agonist = activators of H. contortus DAF-12 nuclear receptor | HEK293 hcDAF-12 lit1-tk-luc reporter, luminescence; 0% DMSO, 100% Δ7-dafachronic acid | activation, % at 6.8 µM | 370,000 tested, 1.4% active;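 active = activation above the mean of all tested compounds plus 3 SD, cut at about 5.5% in these data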
DAX1 inh-1 = blocks DAX1 repression of SF-1 activated StAR promoter; HEK293T StAR-luciferase reporter, SF-1/DAX-1 repression relief; inhibition, % at 6.8 µM; 370,000 tested, 1.1% active;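 active = inhibition above the mean over all tested compounds plus 3 SD, cut at about 3.6% in these data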;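 note: higher inhibition means more luminescence from relief of DAX-1 repression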
ssDAF-12 act = activators of S. stercoralis DAF-12 nuclear receptor. 370,000 tested, 1% active. activation, % at 6.8 µM. HEK293 ssDAF-12/GRIP1 lit1-tk-luc reporter, luminescence; % of 3 µM dafachronic acid response. AID 652126;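 active = activation above the mean over all tested compounds plus 3 SD, cut at about 0.9% in these data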
hgDAF12 agonist = hgDAF-12 agonism, primary luciferase screen | activation, % at 6.8 µM | AID 687014 | 370,000 tested, 1.8% active | HEK293 GAL4-hgDAF12 UAS-luciferase reporter, agonist luminescence; normalized to butyrate control;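 active = activation above a cutoff set at the mean of all screened compounds plus 3 SD, cut at about 10% in these data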
DAX1 inh-2 = inhibitors of human orphan nuclear receptor DAX1 (NR0B1). P51843. HEK293 Gal4-DAX1 luciferase reporter, luminescence. inhibition, % at 6.75 µM. 340,000 tested, 0.99% active. AID 504766;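 active = inhibition above the mean over all tested compounds plus 3 SD, cut at about 4.2% in these data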;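 note: inhibition shows as a rise in luminescence from relieved DAX1 repression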
Target sequence (P51843 207-470 limits assumed): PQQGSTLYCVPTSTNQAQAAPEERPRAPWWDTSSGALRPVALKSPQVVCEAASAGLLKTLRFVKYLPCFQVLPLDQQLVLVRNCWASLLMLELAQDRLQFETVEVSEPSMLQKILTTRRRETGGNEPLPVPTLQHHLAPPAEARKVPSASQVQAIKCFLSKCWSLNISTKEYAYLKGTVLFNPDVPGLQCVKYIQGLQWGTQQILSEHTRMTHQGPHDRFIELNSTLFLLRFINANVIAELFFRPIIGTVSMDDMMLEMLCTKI
Of the large screens only hits and unclear results are named; the others gave an inactive call. Rows were chosen to be rich in hits. Some 4.1% of all compounds tested hit in one or more screens of this group.

COC(=O)C[C@H]1CC[C@@H]2[C@@H](COc3ccc(NC(=O)c4ccno4)cc3C(=O)N2C)O1	none (no result: DAX1 inh-2)
CC(CCCN1CCCC1)Nc1ccnc2cc(Cl)ccc12 (stereo unspecified)	DAX1 inh-2 7.0
Cc1cc(Cl)ccc1C(O)c1ncc(-c2ccc(Cl)cc2)[nH]1 (stereo unspecified)	none (no result: DAX1 inh-2)
O=C(CC(=O)c1ccccc1)c1ccccc1	DAX1 inh-1 3.6, hgDAF12 agonist 11
C/C(=N\OCC(=O)OCC(=O)NCc1ccccc1)c1ccc2c(c1)OCO2	DAX1 inh-1 3.9
C[C@@H]1CCN(C2CC2)S(=O)(=O)c2ccc(N3CCC[C@@H]3C)cc2O1	none (no result: DAX1 inh-2)
c1cncc(CSc2ccc(-c3ccc4c(c3)OCO4)nn2)c1	hcDAF12 agonist 5.6
CCOc1ccc(CNC2CCCc3ccccc32)cc1 (stereo unspecified)	DAX1 inh-2 9.1
O=C(O)c1ccc(/C=N/N2CCN(c3ccccc3)CC2)cc1	DAX1 inh-2 5.4
CCCCCCCCN1C(=O)N2Cc3cc(OC)ccc3C2CS1(=O)=O (stereo unspecified)	none (no result: DAX1 inh-2)
CC(=O)c1ccc(OCC(=O)N(CCC2=CCCCC2)c2c(N)n(Cc3ccccc3)c(=O)[nH]c2=O)cc1	none
O=C(NCC1COc2ccccc2O1)c1ccc(NC(=O)c2c(Cl)cccc2Cl)cc1 (stereo unspecified)	none (no result: DAX1 inh-2)
Cc1cc(C(=O)COC(=O)C23CC4CC(CC(O)(C4)C2)C3)c(C)n1C	hgDAF12 agonist 11, DAX1 inh-2 4.5
O=C1c2ccccc2NC(c2ccccc2Cl)N1N=C1CCCCCC1 (stereo unspecified)	hgDAF12 agonist 10.5
Cc1ccc(OCC(=O)Nc2cccc(O)c2)cc1C	hgDAF12 agonist 11
O=C(CN1C(=O)NC2(CCCC2)C1=O)Nc1ccc(OC(F)(F)F)cc1	DAX1 inh-2 9.7
N#CCCN(C(=O)COC(=O)c1ccc2ccccc2n1)c1ccccc1	none
CCOc1ccccc1NC(=O)C(OC(=O)C1CC1)c1ccccc1 (stereo unspecified)	none
Cc1ccc(S(=O)(=O)NC(=O)NC2=NC(C)(C)N(c3ccc(Cl)c(Cl)c3)C(N)=N2)cc1	none (no result: DAX1 inh-2)
O=C(COC(=O)/C=C/c1ccc(Cl)cc1)NC1CC1	none
CC(C)(C)n1cnc2cc(NCc3cccs3)ccc21	none
CC(C)Oc1cccc(C(=O)NC(=S)Nc2ccccc2)c1	hgDAF12 agonist 12
CC(C)Oc1cccc(C(=O)NC(=S)Nc2cccnc2)c1	none
CC(C)C[C@H]1CN(CCCC[C@@H]2CNC(=O)C(=O)N2CC2CCCCC2)C(=O)C(=O)N1Cc1ccccc1	hgDAF12 agonist 11 (no result: DAX1 inh-2)
Oc1ccc(Cl)cc1-c1cc(-c2ccccc2)n[nH]1	hcDAF12 agonist 5.7, hgDAF12 agonist 11
CCOc1ccc(Nc2nc(-c3cccnc3)cs2)cc1	DAX1 inh-2 6.2
CCNS(=O)(=O)c1ccc(CCC(=O)N2CCCC2)cc1	DAX1 inh-2 5.1
Cc1ccc(NC(=O)OC2CCC23CCCCC3)cc1 (stereo unspecified)	none (no result: DAX1 inh-2)
COC(=O)C(O)(NC(=O)OCc1ccccc1)C(F)(F)F (stereo unspecified)	none
N=c1ccn(O)cc1CCc1ccccc1	DAX1 inh-2 5.8
Cc1ccc2nc(SCC(=O)N3CCOCC3)[nH]c2c1	none
Cc1cccc2c1-c1sc(C(=O)Nc3cccnc3)cc1CO2	none
O=C(OCC#CCSc1nnc(-c2ccc(Br)cc2)o1)c1cccs1	ssDAF-12 act 1.0
O=[N+]([O-])c1ccccc1S(=O)(=O)N1CCC(c2cn3ccccc3n2)CC1	none (no result: DAX1 inh-2)
COc1ccccc1/C=C/C=N/NC(=O)c1cccs1	DAX1 inh-2 7.2
Cc1cccc(C)c1NC(=S)/C(=C(\[O-])c1cccs1)[n+]1ccccc1	hcDAF12 agonist 5.8
Fc1cccc(Cc2c(-c3cccc(Br)c3)nc3ccc(Cl)cn23)c1	none (no result: DAX1 inh-2)
Cc1ccc2[nH]c(SCC(=O)N3CCOCC3)nc2c1C	hcDAF12 agonist 5.7
COc1ccc2[nH]cc(C(=O)CN3CCCC(C)C3)c2c1 (stereo unspecified)	none
Cc1ccc(/C=N/Nc2ncnc3nc[nH]c23)cc1	DAX1 inh-2 5.6
O=C(O)c1cccc(NC(=S)NC(=O)c2ccncc2)c1	none
c1ccc(-c2cn3nc(-c4ccccc4)sc3n2)cc1	DAX1 inh-2 5.6 (no result: hcDAF12 agonist, DAX1 inh-1, ssDAF-12 act, hgDAF12 agonist)
Cc1ccc(C(=O)Nc2ccccc2OC(F)F)cc1	hgDAF12 agonist 11
COc1ccc(C2C(C(=O)Nc3ccc(Cl)cc3)CCC(=O)N2c2ccc(OC)cc2)cc1 (stereo unspecified)	none (no result: DAX1 inh-2)
CN1/C(=C\C=C2/SC(=S)NC2=O)C(C)(C)c2ccccc21	none
CCn1c(C(C)NC(=O)c2cccs2)nc2ccccc21 (stereo unspecified)	none
CCCC[C@H]1C2CC(OC(=O)Nc3ccc(Br)cc3)C(C2)[C@H]2CCCCN21 (stereo partly specified)	none (no result: DAX1 inh-2)
O=C1NC[C@@H](CCCCN2C[C@H](Cc3ccc(O)cc3)N(CCC3CCCCC3)C(=O)C2=O)N(CCc2ccc(O)cc2)C1=O	none (no result: DAX1 inh-2)
Brc1ccc(CSc2nnc(SCc3ccccc3)s2)cc1	none (no result: DAX1 inh-2)
CCCc1c(-c2ccccc2Br)ncn1Cc1ccccc1OC	none (no result: DAX1 inh-2)
O=C(Cc1ccc(-c2ccccc2)cc1)Nc1ccccn1	none
CC(c1nc2ccccc2[nH]1)n1c(-c2ccncc2)nc2ccccc21 (stereo unspecified)	none (no result: DAX1 inh-2)
CC1CCC2(CCC(=O)N2CCCOC(=O)c2ccccc2)CC1 (stereo unspecified)	none (no result: DAX1 inh-2)
COc1ccccc1-c1nn2c(-c3ccco3)nnc2s1	DAX1 inh-2 5.9
Cc1cc(Cl)ccc1OCCCC(=O)NO	hgDAF12 agonist 12
Cc1nc(N2CCN(C(=O)C3CCCCC3)CC2)c2c3c(sc2n1)CCCC3	none (no result: DAX1 inh-1, DAX1 inh-2)
CC(C)NC(=O)Nc1ccc2c(c1)C(=O)N([C@H](C)CO)C[C@H](C)[C@@H](CN(C)Cc1ccc(C(F)(F)F)cc1)OCCCC[C@H](C)O2	none
CN(CC(=O)Nc1ccc(F)cc1)C(=O)COC(=O)CN1C(=O)NC2(CCCC2)C1=O	hcDAF12 agonist 5.8
Cc1cc(C2=NNC(=Nc3ccccc3)SC2)c(C)n1C	DAX1 inh-2 5.4
COc1ccccc1NC(=O)OCCN1CCCC12CCC(c1ccccc1)CC2 (stereo unspecified)	none (no result: DAX1 inh-1, DAX1 inh-2)
Cc1cc(C)n(CCOc2ccc(Cl)cc2Cl)n1	none
Nc1nc(SCC(=O)N2CCCC2)[nH]c(=O)c1NC(=O)c1ccco1	ssDAF-12 act 2.3
O=C(NCc1ccco1)/C(=C\C=C\c1ccccc1)NC(=O)c1ccco1	DAX1 inh-2 7.4
Cc1ccc(Nc2nc(CSc3n[nH]c(N)n3)cs2)cc1	hgDAF12 agonist 12
